Data from PubChem BioAssay (NCATS).
Results filed as inconclusive are left out. Values without a mark were called inactive. Calls of active or inactive are those of the source. Calls follow the shape of the dose curve; as a rule, active = well fitted inhibition curve with a large enough effect; inconclusive = small, poorly fitted or top-dose-only effect; inactive = flat fitted curve, though single readings scatter.

How the values were obtained:
Assay in all cases: Cytotoxic Profiling of Annotated Libraries Using Quantitative High-Throughput Screening (AID 1296008); also: nearly all actives have a fitted effect of over 60% in size
Conditions in all cases: Five cell lines viability, CellTiter-Glo ATP luminescence, 48-72 h; max response: hits give low values
HaCat = system: HaCat
How it was run: (§1)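 Compounds were pin-transferred onto cells and incubated 48 or 72 hr at 37 degree Celsius, 95% humidity. CellTiter-Glo was added, plates sat 10 min at room temperature, then ATP-coupled luminescence was imaged as the viability read-out.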

KB-3-1 = system: KB-3-1
How it was run: as §1

NIH3T3 = system: NIH3T3
How it was run: as §1
% is scaled to controls: 0 for no effect and ±100 for the full control effect; potency is read from the fitted curve at half-maximal effect.

What does the source list for `C[C@@H]1O[C@@H](OC[C@H]2O[C@@H](OC(CCCCc3ccc(O)cc3)CCc3ccc(O)cc3)[C@H](O)[C@@H](O)[C@@H]2O)[C@H](O)[C@H](O)[C@H]1O` (some centres not stated)?
max response (HaCat): -5.01%; outcome (KB-3-1): inactive; max response (NIH3T3): -4.82%

Which max response (HaCat) does the source give for `OC[C@H]1O[C@@H](O[C@H]2[C@H](OCc3ccccc3)O[C@H](CO[C@@H]3OC[C@@H](O)[C@H](O)[C@H]3O)[C@@H](O)[C@@H]2O)[C@H](O)[C@@H](O)[C@@H]1O` here?
The max response was -3.65%.

What about the max response (KB-3-1) of the same molecule?
Its max response is 4.93%.

What about the max response (NIH3T3) of the same molecule?
The max response was -3.84%.

Which results are given for `Nc1ccc(-c2cccc3c(=O)cc(N4CCOCC4)oc23)cc1`?
Potency (HaCat): 6.51 µM (active); Potency (KB-3-1): 20.6 µM (active); Potency (NIH3T3): 8.2 µM (active)

Which max response (HaCat) does the source give for `CC(C)O[C@@H]1O[C@H](CO)[C@@H](O)[C@H](O)[C@H]1O` here?
The max response was 4.48%.

What about the max response (KB-3-1) of the same molecule?
The max response was 2%.

What about the max response (NIH3T3) of the same molecule?
Its max response is 4.22%.

How did the max response (HaCat) turn out when `OC[C@H]1O[C@@H](OC(CCCCc2ccc(O)cc2)CCc2ccc(O)cc2)[C@H](O)[C@@H](O)[C@@H]1O` (some centres not stated) was run?
Its max response is -20.5%.

And the outcome (KB-3-1)?
The outcome was “inactive”.

And the max response (NIH3T3)?
Its max response is -27.4%.

Which results are given for `CC1(C)CCCC2(C)C1C(O)C=C(CO)C2(O)CO` (configuration not stated)?
max response (HaCat): -4.77%; outcome (KB-3-1): inactive; max response (NIH3T3): -1.11%

`Cc1ccc(S(=O)(=O)Cc2nc(-c3ccc(C(=O)NCc4cccnc4)cc3)oc2C)cc1` was tested. Which Potency (HaCat) did it give?
The Potency was 0.146 µM (active).

And the Potency (KB-3-1)?
The Potency was 0.0082 µM (active).

What about the Potency (NIH3T3) of the same molecule?
The Potency was 0.0731 µM (active).

With `COC(=O)CC(O)C1OC(c2ccccc2)C(O)C1O` (configuration not stated) as the molecule, how does the max response (HaCat) read?
Its max response is -28.3%.

What about the max response (KB-3-1) of the same molecule?
The max response was 2.62%.

What about the max response (NIH3T3) of the same molecule?
The max response was -5.26%.

Which results are given for `C[C@@H]1O[C@@H](O[C@H]2[C@H](OC(=O)[C@]34CCC(C)(C)C[C@H]3C3=CCC5[C@@]6(C)CC[C@H](O[C@@H]7O[C@H](C(=O)O)[C@@H](O)[C@H](O)[C@H]7O[C@@H]7O[C@H](CO)[C@H](O)[C@H](O)[C@H]7O)[C@@](C)(C=O)C6CC[C@@]5(C)[C@]3(C)C[C@H]4O)O[C@H](C)[C@H](O[C@@H]3O[C@H](C)[C@H](O)[C@H](O)[C@H]3O)[C@@H]2O)[C@H](O)[C@H](O)[C@H]1O[C@@H]1OC[C@@H](O)[C@H](O[C@@H]2O[C@H](CO)[C@@H](O)[C@H](O)[C@H]2O)[C@H]1O` (some centres not stated)?
max response (HaCat): -0.834%; max response (KB-3-1): 9.53%; max response (NIH3T3): 3.95%

For `COc1ccc(-c2nc(-c3ccc(-c4cccc(Cl)c4)o3)[nH]c2-c2ccc(OC)cc2)cc1`, which max response (HaCat) is on record?
Its max response is -26.5%.

What about the max response (KB-3-1) of the same molecule?
Its max response is -16.3%.

And the max response (NIH3T3)?
Its max response is -19.3%.

Which max response (HaCat) does the source give for `O=C(O)C(O[C@@H]1O[C@H](CO[C@@H]2O[C@H](CO)[C@@H](O)[C@H](O)[C@H]2O)[C@@H](O)[C@H](O)[C@H]1O)c1ccccc1` (some centres not stated) here?
The max response was -3.34%.

What about the max response (KB-3-1) of the same molecule?
Its max response is 7.09%.

And the max response (NIH3T3)?
Its max response is 1.38%.

With `CC1=C(CCC(C)CC(=O)O)[C@@]2(C)CCCC(C)(C)C2CC1=O` (some centres not stated) as the molecule, how does the max response (HaCat) read?
The max response was -7.07%.

What about the max response (KB-3-1) of the same molecule?
The max response was -1.22%.

What about the max response (NIH3T3) of the same molecule?
Its max response is -3.99%.

For `C(#Cc1nc2ncccc2nc1OCCN1CCCC1)c1ccccc1`, which Potency (HaCat) is on record?
The Potency was 5.8 µM (active).

And the Potency (KB-3-1)?
The Potency was 8.2 µM (active).

What about the Potency (NIH3T3) of the same molecule?
The Potency was 5.17 µM (active).

Which outcome (HaCat) does the source give for `C=C1C(OC2OCC(O)C(O)C2O)CC2C(C)(C)C(O)CCC2(C)C1CC/C(C)=C\CO` (configuration not stated) here?
The outcome was “inactive”.

And the max response (KB-3-1)?
Its max response is 3.38%.

What about the max response (NIH3T3) of the same molecule?
The max response was 1.42%.

Which results are given for `CC(C)=CCC/C(C)=C/CCC1(C)Oc2c(c(O)cc3c2CN(C(CCC(=O)O)C(=O)O)C3=O)CC1O` (configuration not stated)?
max response (HaCat): -10.3%; outcome (KB-3-1): inactive; max response (NIH3T3): -11%

What does the source list for `CS(=O)(=O)c1ccc(-c2nnc(/C=C/c3nnc(-c4ccc(C#N)cc4)o3)n2-c2ccccc2Cl)nc1`?
outcome (HaCat): inactive; max response (KB-3-1): 2.94%; max response (NIH3T3): -6.1%

For `CC(=O)C1=CCC2C3CCC4CC(O[C@@H]5O[C@H](CO)[C@@H](O[C@@H]6O[C@@H](C)[C@H](O)[C@@H](O)[C@H]6O)[C@H](O)[C@H]5O[C@@H]5O[C@H](CO)[C@@H](O)[C@H](O)[C@H]5O)CCC4(C)C3CCC12C` (some centres not stated), which max response (HaCat) is on record?
The max response was -22.8%.

And the outcome (KB-3-1)?
The outcome was “inactive”.

What about the max response (NIH3T3) of the same molecule?
Its max response is -4.06%.

`C=C[C@H]1[C@H](O[C@@H]2O[C@H](CO)[C@@H](O)[C@H](O)[C@H]2O)OC=C(C(=O)OC)[C@H]1CC(=O)O` was tested. Which max response (HaCat) did it give?
The max response was -3.58%.

And the max response (KB-3-1)?
Its max response is -3%.

And the max response (NIH3T3)?
Its max response is -8.69%.

Which max response (HaCat) does the source give for `CC1=CC(=O)CC(C)(C)C1CCC(C)O[C@@H]1O[C@H](CO[C@@H]2OC[C@@H](O)[C@H](O)[C@H]2O)[C@@H](O)[C@H](O)[C@H]1O` (some centres not stated) here?
Its max response is 4.17%.

What about the max response (KB-3-1) of the same molecule?
The max response was 1.12%.

And the max response (NIH3T3)?
The max response was 3.34%.
